# Source: PubChem BioAssay (EPA / NIEHS)
# Calls of active or inactive are those of the source. Rule for the calls: active = hit-call score of the fitted dose curve at least 0.9, where 1 is the maximum; inactive = score below 0.9.
# Test: BSK_3C_Vis: BioMAP Diversity Plus: 3C Assay for Morphology Visualization (AID 2283025);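 note: fitted both ways so gain or loss versus DMSO counts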
# Conditions: primary human endothelial cells (HUVEC)
# Experimental: BSK_3C is a cell-based, multiplexed-readout assay that uses umbilical vein endothelium, a human vascular primary cell, with measurements taken at 24 hours after chemical dosing in a 96-well plate.BSK_3C_Vis is an assay component measured in the BSK_3C assay. It measures NA related to cell morphology using light microscopy technology.Data from the assay component BSK_3C_Vis was analyzed into 1 assay endpoint. This assay endpoint, BSK_3C_Vis, was analyzed with bidirectional fitting relative to DMSO as the negative control and baseline of activity. Using a type of morphology reporter, gain or loss-of-signal activity can be used to understand changes in the background control. Furthermore, this assay endpoint can be referred to as a secondary readout, because this assay has produced multiple assay endpoints where this one serves a background control function. To generalize the intended target to other relatable targets, this assay endpoint is annotated to the cell morphology intended target family, where the subfamily is cell conformation.
# The levels of cell surface (or secreted, indicated by the prefix "s") biomarker endpoints were measured by ELISA. Overt cytotoxicity to cells in confluent adherent cultures (all systems other than the BT system) was assessed by measuring total protein levels using sulforhodamine B (SRB) staining in parallel cultures at the time of biomarker measurements, indicated as SRB endpoints. For proliferation assays for adherent cell types, individual cell types are cultured at sub-confluence and relative cell numbers quantified by SRB staining at time points optimized for each system (48 h: 3C and CASM3C systems; 72 h: BT and HDF3CGF systems; 96 h: SAg system). SRB was performed by staining cells with 0.1% SRB after fixation with 10% TCA and reading wells at 560 nm.Viability and proliferation of PBMC (T cells) was quantified by Alamar Blue reduction for the SAg and BT systems. For PBMC viability (referred to as PBMC Cytotoxicity within the assay endpoint names), cells were plated (75,000/well in a 96-well plate) and then chemical samples added for 1 h before addition of activators, SEB and TSST-1 (20 ng/mL final concentration each). Cells were incubated for 90 h. Then, Alamar Blue (20 uL/well) (Invitrogen, Cat DAL1100) was added for 6 h, and the plates were read with a fluorescence microplate reader at 546/580 nm (excitation/emission). For PBMC proliferation, cells were plated and activated as above but incubated for only 16 h prior to addition of Alamar Blue. Plates were read after 6 h.
Structure (SMILES),outcome,AC50
CC(C)c1nnc2ccc(-c3ocnc3-c3cc(F)ccc3F)cn12,inactive,–
OC[C@H]1O[C@@](CO)(O[C@H]2O[C@H](CO)[C@@H](O)[C@H](O)[C@H]2O)[C@@H](O)[C@@H]1O,inactive,–
COCc1nnc(-c2ccc[n+]([O-])c2)n1-c1c(Cl)c(Cl)cc2[nH]c(=O)c(=O)[nH]c12,inactive,–
OC[C@H]1O[C@@H]2O[C@H]3[C@H](O)[C@@H](O)[C@@H](O[C@H]4[C@H](O)[C@@H](O)[C@@H](O[C@H]5[C@H](O)[C@@H](O)[C@@H](O[C@H]6[C@H](O)[C@@H](O)[C@@H](O[C@H]7[C@H](O)[C@@H](O)[C@@H](O[C@H]1[C@H](O)[C@H]2O)O[C@@H]7CO)O[C@@H]6CO)O[C@@H]5CO)O[C@@H]4CO)O[C@@H]3CO,inactive,–
CC1(C)C(=O)N(Cl)C(=O)N1Cl,inactive,–
CCCc1ccccc1,inactive,–
CCn1nc(C)c2c1C(=O)NCC(c1ccc(O)cc1)=N2,inactive,–
O=c1[nH]cnc2c1ncn2[C@H]1CC[C@@H](CO)O1,inactive,–
OCCOCCOCCO,inactive,–
CCCCOC(=O)c1ccccc1,inactive,–
COS(C)(=O)=O,inactive,–
c1ccc2c(c1)-c1cccc3c1c-2cc1ccccc13,inactive,–
CCCCCCCC1CCC(=O)O1 (stereo not given),inactive,–
Cc1ncc([C@@H](CCCCCCc2ccc3c(n2)NCCC3)CC(=O)O)cn1,inactive,–
c1ccc2ncccc2c1,inactive,–
NC(=O)N1c2ccccc2C=Cc2ccccc21,inactive,–
CCc1ccc(O)c(C(C)(C)C)c1,–,39.3 µM (active)
O=S1(=O)CCCO1,inactive,–
NC(=O)NN=Cc1ccc([N+](=O)[O-])o1,inactive,–
CC[C@H](C)C(=O)O[C@H]1C[C@H](O)C=C2C=C[C@H](C)[C@H](CC[C@@H](O)C[C@@H](O)CC(=O)O)[C@H]21,inactive,–

Structure (SMILES),outcome,AC50
S=P(N1CC1)(N1CC1)N1CC1,inactive,–
CCCCCCCCCCCCCCO,–,37.5 µM (active)
CCCCCOC(C)=O,inactive,–
Cc1nccn1-c1ccc(Sc2cccc(C3(C(N)=O)CCOCC3)c2)cc1,inactive,–
CCc1cccc(CC)c1N,inactive,–
CCCCCCCCN(C)C,inactive,–
CCCC(CCC)C(=O)O,inactive,–
COc1cc2c(c(OC)c1OC)-c1ccc(OC)c(=O)cc1[C@@H](NC(C)=O)CC2,–,0.488 µM (active)
C[C@@H](Oc1ccc(CNC(=O)c2cccnc2Oc2ccc3c(c2)OCO3)c(F)c1)C(=O)O,inactive,–
NC(=O)N(O)[C@@H]1COc2cc(OCc3ccccc3)ccc21,inactive,–
NNC(=O)c1ccncc1,inactive,–
Cn1c(=O)c2[nH]cnc2n(C)c1=O,inactive,–
Cc1nc(-c2ccccn2)ncc1C(=O)Nn1cc(C)c2cc(F)ccc21,inactive,–
CC(C)CCCCCCOC(=O)C1CCCCC1C(=O)OCCCCCCC(C)C (stereo not given),inactive,–
O=C(NO)C1(NS(=O)(=O)c2ccc(Oc3ccc(F)cc3)cc2)CCOCC1,inactive,–
C=CN1CCCC1=O,inactive,–
CCCCCCCCCC,inactive,–
COc1cc(C(C)C)c2c(c1)S(=O)(=O)N(COc1cc(=O)n3cccc(OCCN4CCCCC4)c3n1)C2=O,inactive,–
OCCNCCO,inactive,–
CCOC(N)=O,inactive,–
